Experimental data from PubChem BioAssay AID1259336 (Sattelle Laboratory, UCL Respiratory, Division of Medicine, …, 2017).

test: C. elegans growth inhibition, whole organism, log2 fold change (AID 1259336); settings: anthelmintic screen, stronger effect = lower value; in the data active means log2 fold change growth below about -1.8; inactive means the rest;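 further: growth scored by imaging after five days at 20 °C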

log2 fold change growth, inactive:
COc1ccccc1[C@H](C)NCC(=O)Nc1cc(C(F)(F)F)ccc1Cl 0.142, NC(N)=Nc1ccc(-c2ccc(-c3ccc(N=C(N)N)cc3Cl)o2)c(Cl)c1 0.171, CCOC(=O)c1noc(N)c1-c1ccccc1 0.292, CC[C@@H]([C@H](C)O)n1ncn(-c2ccc(N3CCN(c4ccc(OC[C@@H]5CO[C@@](Cn6cncn6)(c6ccc(F)cc6F)C5)cc4)CC3)cc2)c1=O -1.34, CS(=O)(=O)c1ccccc1C(=O)N(Cc1ccccc1)c1ccccc1 -0.293, Cc1ccc(S(=O)(=O)Nc2ccc(CN3CCN(C(=O)c4cccc(C#N)c4)CC3)cc2)cc1 0.152, Nc1ncnc2c1ncn2C[C@@H](O)[C@@H](O)C(=O)O -0.0899, CC(C)(C)c1cc(C(=O)Nc2cccnc2)cc(C(=O)Nc2cccnc2)c1 0.00293, O=C1N(Cc2cc3ccccc3s2)C[C@H]2CN(Cc3ccccc3)CCN12 -0.864, Cc1ccc(-c2cc(C(=O)Nc3cccnc3)c3cc(Br)ccc3n2)cc1 -0.0922, C[C@]1(COc2ccc(N3CCC(Oc4ccc(OC(F)(F)F)cc4)CC3)cc2)Cn2cc([N+](=O)[O-])nc2O1 0.162
